Data taken from the supplement of paper PMC10849652.
Of roughly 7,900 targets only a part is listed; those with a hit were picked by preference. About 0.6% of all pairs of compound and target were hits.

Compound: Cc1nc(Nc2ncc(C(=O)Nc3c(C)cccc3Cl)s2)cc(N2CCN(CCO)CC2)n1 [dasatinib]
Experiment: log2 fold change, soluble protein after heating vs DMSO (PISA); higher = thermal stabilisation; K562 cells, 10 uM, 30 min; active = over 0.2 and 3.5 SD of the protein, either way, in both replicates (recomputed)
Procedure, shortened: (§1)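 K562 cells at 2×10^6 cells/mL were given 10 μM compound for 30 min. Aliquots then went through 3 min of heating across 48°C-58°C, were pooled, and were extracted in PBS with 0.5% NP-40 at 4°C, and the supernatant after 21,000xg for 90 min was quantified by TMTpro 16plex LC-MS/MS with channel sums equalised. Thermal stability relative to control samples, from duplicates, is given as log2 fold change.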

UniProt O95819, sequence (O95819 whole entry, looked up): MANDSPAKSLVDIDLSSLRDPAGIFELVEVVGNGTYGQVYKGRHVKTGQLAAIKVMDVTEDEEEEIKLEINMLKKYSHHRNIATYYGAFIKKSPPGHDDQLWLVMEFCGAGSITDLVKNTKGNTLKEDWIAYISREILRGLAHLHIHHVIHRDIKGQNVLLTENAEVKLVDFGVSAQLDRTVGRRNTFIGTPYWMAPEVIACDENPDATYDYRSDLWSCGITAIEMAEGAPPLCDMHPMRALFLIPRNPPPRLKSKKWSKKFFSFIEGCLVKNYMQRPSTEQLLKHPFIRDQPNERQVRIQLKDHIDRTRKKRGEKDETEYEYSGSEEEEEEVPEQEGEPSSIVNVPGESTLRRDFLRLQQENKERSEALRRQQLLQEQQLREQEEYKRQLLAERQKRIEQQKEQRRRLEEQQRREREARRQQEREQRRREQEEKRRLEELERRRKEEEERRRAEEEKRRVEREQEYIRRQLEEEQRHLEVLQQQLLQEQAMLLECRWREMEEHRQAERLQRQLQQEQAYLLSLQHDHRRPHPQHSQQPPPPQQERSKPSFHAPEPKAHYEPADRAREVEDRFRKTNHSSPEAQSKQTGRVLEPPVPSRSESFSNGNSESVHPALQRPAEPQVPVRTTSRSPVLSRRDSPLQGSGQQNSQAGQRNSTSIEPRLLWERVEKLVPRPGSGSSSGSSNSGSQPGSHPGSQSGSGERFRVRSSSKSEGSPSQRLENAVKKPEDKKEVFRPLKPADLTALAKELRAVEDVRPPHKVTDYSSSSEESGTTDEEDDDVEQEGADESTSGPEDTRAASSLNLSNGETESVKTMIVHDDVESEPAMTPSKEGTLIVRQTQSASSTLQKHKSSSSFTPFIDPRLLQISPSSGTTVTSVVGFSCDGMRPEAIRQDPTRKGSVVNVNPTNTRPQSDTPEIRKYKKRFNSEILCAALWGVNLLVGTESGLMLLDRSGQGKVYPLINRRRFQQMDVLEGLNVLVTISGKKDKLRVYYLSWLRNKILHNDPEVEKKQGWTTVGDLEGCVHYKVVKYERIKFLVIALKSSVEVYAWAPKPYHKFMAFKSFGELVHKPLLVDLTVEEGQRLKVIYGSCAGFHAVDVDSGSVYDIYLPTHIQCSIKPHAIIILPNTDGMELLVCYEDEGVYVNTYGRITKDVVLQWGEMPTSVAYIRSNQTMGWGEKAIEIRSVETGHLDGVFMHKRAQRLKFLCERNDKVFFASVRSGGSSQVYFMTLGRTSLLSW
UniProt P24592, sequence (P24592 whole entry, looked up): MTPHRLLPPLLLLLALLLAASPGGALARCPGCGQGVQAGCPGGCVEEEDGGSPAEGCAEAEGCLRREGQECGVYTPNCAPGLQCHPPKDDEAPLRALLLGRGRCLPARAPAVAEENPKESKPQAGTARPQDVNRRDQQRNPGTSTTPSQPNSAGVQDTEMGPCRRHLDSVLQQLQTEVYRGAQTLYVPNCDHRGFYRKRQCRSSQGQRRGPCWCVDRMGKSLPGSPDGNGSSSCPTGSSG
UniProt Q13163, sequence (Q13163 whole entry, looked up): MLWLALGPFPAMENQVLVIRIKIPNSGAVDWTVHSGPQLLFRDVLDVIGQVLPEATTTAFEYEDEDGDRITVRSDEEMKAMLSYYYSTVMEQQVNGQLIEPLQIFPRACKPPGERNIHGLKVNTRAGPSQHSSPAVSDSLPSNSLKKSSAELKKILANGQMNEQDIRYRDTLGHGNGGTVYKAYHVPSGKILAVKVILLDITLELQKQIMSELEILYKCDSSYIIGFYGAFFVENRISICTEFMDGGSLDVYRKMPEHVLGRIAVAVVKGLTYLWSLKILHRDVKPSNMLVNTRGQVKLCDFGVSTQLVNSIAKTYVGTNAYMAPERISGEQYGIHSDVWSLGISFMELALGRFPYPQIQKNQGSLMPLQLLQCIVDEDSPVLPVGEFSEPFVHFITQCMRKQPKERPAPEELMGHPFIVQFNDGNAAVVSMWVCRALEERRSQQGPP
UniProt Q13422, sequence (Q13422 whole entry, looked up): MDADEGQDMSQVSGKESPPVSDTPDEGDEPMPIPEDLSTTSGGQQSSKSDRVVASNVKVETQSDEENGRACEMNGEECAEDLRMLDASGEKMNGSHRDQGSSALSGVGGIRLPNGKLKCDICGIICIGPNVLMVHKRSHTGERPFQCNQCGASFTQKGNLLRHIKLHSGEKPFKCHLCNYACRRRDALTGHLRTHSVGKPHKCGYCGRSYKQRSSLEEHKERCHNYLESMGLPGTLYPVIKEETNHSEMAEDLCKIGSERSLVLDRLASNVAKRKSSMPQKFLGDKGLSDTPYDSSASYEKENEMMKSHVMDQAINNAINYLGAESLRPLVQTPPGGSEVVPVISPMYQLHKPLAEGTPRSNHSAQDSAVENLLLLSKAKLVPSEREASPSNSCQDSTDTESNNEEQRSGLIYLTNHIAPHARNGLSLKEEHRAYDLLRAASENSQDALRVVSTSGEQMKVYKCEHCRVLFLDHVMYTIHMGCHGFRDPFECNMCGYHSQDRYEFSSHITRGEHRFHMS
UniProt Q9P244, sequence (Q9P244 whole entry, looked up): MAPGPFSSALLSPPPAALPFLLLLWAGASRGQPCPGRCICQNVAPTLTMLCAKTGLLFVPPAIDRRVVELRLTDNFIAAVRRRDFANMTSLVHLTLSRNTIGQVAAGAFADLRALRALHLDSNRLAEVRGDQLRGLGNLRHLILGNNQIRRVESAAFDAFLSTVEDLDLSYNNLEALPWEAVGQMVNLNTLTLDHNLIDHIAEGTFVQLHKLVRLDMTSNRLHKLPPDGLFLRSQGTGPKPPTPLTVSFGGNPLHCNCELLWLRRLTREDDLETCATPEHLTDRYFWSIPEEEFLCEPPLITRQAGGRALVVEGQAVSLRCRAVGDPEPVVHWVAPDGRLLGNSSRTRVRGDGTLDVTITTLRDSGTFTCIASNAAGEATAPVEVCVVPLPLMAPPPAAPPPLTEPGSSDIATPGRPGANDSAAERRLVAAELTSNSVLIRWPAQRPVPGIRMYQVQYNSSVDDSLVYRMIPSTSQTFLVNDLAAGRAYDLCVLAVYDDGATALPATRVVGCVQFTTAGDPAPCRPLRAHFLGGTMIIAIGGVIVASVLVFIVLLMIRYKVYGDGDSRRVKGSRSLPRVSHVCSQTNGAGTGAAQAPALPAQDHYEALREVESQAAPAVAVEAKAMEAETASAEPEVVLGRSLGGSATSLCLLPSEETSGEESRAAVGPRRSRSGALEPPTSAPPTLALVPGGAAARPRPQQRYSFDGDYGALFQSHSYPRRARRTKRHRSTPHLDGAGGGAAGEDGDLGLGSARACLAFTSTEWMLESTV
UniProt P08514, sequence (P08514 whole entry, looked up): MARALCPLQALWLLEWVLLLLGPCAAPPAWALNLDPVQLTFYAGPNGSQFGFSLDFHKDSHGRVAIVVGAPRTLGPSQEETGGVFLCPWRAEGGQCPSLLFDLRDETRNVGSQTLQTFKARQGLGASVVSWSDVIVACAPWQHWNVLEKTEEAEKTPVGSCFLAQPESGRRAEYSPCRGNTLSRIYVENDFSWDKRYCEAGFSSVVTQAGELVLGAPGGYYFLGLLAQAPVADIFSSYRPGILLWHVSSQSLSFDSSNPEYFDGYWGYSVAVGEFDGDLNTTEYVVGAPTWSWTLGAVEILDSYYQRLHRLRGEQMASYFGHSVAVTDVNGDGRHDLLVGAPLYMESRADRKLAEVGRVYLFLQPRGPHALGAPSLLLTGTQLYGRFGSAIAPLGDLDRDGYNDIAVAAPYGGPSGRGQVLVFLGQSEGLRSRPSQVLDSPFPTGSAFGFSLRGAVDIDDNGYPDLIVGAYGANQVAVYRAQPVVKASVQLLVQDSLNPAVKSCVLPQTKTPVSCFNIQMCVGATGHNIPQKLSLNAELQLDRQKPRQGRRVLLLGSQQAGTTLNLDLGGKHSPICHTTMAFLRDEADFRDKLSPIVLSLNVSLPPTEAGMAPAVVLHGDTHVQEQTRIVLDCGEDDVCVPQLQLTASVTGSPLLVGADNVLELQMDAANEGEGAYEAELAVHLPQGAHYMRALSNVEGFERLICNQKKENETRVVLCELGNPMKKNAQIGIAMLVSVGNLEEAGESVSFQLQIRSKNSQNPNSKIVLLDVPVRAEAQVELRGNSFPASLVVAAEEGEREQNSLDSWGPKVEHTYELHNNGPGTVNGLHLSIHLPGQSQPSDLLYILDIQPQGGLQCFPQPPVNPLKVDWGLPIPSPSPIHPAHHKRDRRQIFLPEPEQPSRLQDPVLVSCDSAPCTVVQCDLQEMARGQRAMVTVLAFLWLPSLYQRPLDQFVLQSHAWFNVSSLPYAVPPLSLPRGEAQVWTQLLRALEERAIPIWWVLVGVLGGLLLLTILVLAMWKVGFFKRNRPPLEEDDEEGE
UniProt Q9Y5V3, sequence (Q9Y5V3 whole entry, looked up): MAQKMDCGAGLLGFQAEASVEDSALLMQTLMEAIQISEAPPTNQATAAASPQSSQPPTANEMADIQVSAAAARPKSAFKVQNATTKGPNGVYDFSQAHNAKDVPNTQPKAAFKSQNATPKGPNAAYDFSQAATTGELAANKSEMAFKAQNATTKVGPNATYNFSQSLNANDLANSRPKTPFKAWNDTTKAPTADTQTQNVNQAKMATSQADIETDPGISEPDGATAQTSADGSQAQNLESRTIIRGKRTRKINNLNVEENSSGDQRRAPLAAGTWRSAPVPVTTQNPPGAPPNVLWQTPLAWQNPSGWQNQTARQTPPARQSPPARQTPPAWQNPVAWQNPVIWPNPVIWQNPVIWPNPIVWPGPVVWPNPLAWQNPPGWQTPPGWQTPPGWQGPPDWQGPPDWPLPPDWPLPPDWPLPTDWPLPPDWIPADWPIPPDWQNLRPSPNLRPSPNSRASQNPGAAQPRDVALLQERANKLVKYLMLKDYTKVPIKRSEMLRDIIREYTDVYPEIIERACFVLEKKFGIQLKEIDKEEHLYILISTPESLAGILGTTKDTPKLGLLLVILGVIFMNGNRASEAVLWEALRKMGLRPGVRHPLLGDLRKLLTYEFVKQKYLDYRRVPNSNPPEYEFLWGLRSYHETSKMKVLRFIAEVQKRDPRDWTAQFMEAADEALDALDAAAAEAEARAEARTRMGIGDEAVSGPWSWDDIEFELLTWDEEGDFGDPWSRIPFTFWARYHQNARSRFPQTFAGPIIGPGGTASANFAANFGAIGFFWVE

log2 fold change, inactive:
LEPROT (UniProt O15243) 0.188
MAGED1 isoform 2 (UniProt Q9Y5V3) 0.057
MFSD12 isoform 3 (UniProt Q6NUT3) -0.093
LIN52 (UniProt Q52LA3) -0.049
LSR isoform 3 (UniProt Q86X29) -0.074
IKZF1 (UniProt R9R4D9) -0.17
MFAP3 (UniProt P55082) -0.083
IGFBP3 isoform 2 (UniProt P17936) -0.001
LRFN1 (UniProt Q9P244) -0.129
MED17 (UniProt Q9NVC6) -0.152
LUM (UniProt P51884) 0.002
LRRCC1 (UniProt Q9C099) 0.017
INTS5 (UniProt Q6P9B9) -0.11
IGFBP6 (UniProt P24592) -0.038
MED29 (UniProt Q9NX70) 0.226
MAP4K4 isoform 6 (UniProt O95819) -0.001
LRRFIP1 isoform 4 (UniProt Q32MZ4) -0.095
MAP2K5 (UniProt Q13163) 0.063
ITGA2B (UniProt P08514) 0.012

Compound: Cc1ncc(-c2ccnc(Nc3ccc(S(C)(=O)=O)cc3)n2)n1C(C)C
Experiment: as above
Procedure, shortened: as §1

log2 fold change, inactive:
IKZF1 isoform 2 (UniProt Q13422) 0.043
MAGED1 isoform 2 (UniProt Q9Y5V3) -0.082
LYN isoform 2 (UniProt P07948) -0.006
ILF3 (UniProt Q12906) 0.364
MAP4K2 (UniProt Q12851) -0.13
MAPRE3 isoform 2 (UniProt Q9UPY8) -0.118
LOX (UniProt P28300) 0.12
MED17 (UniProt Q9NVC6) -0.108
LUM (UniProt P51884) 0.257
MAP3K20 isoform 2 (UniProt Q9NYL2) -0.07
INTS5 (UniProt Q6P9B9) 0.167
MED29 (UniProt Q9NX70) -0.14
MAP4K4 isoform 6 (UniProt O95819) 0.008
MAP4 isoform 5 (UniProt P27816) 0
ITGA2B (UniProt P08514) -0.151
MARCHF3 (UniProt Q86UD3) 0.036

Compound: Cn1cc(-c2ccc3c(c2)CCN3C(=O)Cc2cccc(C(F)(F)F)c2)c2c(N)ncnc21
Experiment: as above
Procedure, shortened: as §1

log2 fold change, inactive:
LEPROT (UniProt O15243) -0.193
IKZF1 isoform 2 (UniProt Q13422) -0.026
MAGED1 isoform 2 (UniProt Q9Y5V3) 0.111
MFSD12 isoform 3 (UniProt Q6NUT3) -0.124
LYN isoform 2 (UniProt P07948) 0
LSR isoform 3 (UniProt Q86X29) 0.026
IKZF1 (UniProt R9R4D9) -0.044
MAML1 (UniProt Q92585) 0.087
MAP4K2 (UniProt Q12851) -0.135
KIF13A isoform 4 (UniProt Q9H1H9) 0.069
MAPRE3 isoform 2 (UniProt Q9UPY8) -0.028
IGFBP3 isoform 2 (UniProt P17936) 0.106
ING5 (UniProt Q8WYH8) 0.164
LRFN1 (UniProt Q9P244) 0.178
MED17 (UniProt Q9NVC6) -0.033
LUM (UniProt P51884) 0.177
IGFBP6 (UniProt P24592) 0.152
MAP4K4 isoform 6 (UniProt O95819) 0.1
LRRFIP1 isoform 4 (UniProt Q32MZ4) -0.226
MAP2K5 (UniProt Q13163) 0.06
KIZ (UniProt Q2M2Z5) -0.446
ITGA2B (UniProt P08514) -0.122

Compound: Cn1cc(-c2ccc3nnc(C(F)(F)c4ccc5ncccc5c4)n3n2)cn1
Experiment: as above
Procedure, shortened: as §1

log2 fold change, inactive:
MAPK11 (UniProt Q15759) -0.024
IKZF1 isoform 2 (UniProt Q13422) 0.015
KIF21A (UniProt H0YI78) 0.134
MAML1 (UniProt Q92585) -0.009
LRFN1 (UniProt Q9P244) 0.011
MED17 (UniProt Q9NVC6) -0.069
LUM (UniProt P51884) -0.075
LRRCC1 (UniProt Q9C099) 0.063
INTS5 (UniProt Q6P9B9) -0.003
ITPRID2 (UniProt P28290) -0.032
IGFBP6 (UniProt P24592) 0.006
MAP4 isoform 5 (UniProt P27816) -0.037
MAP2K5 (UniProt Q13163) 0
KIZ (UniProt Q2M2Z5) 0.196
LDLRAP1 (UniProt Q5SW96) 0.14
ITGA2B (UniProt P08514) -0.051
